Measurements reported in PubChem BioAssay AID1159580 (chemical genetic matrix, 2015).
“And” between values parts separate entries of the source, which are not always exact repeats. Equal values may be shown once. About 2,000 (36%) of roughly 5,500 compounds were called active. Roughly 18% stayed inconclusive and do not appear here. Cut-off read from the data, not from the text of the source: active = normalized growth mostly below about 0.91 (no sharp cut-off); inconclusive = no clear call, values can overlap the other calls; inactive = mostly above about 0.92. The list shows a part of the results.

Assay: chemical genetic growth profiling, strain panel (AID 1159580);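 note: tested at 20 µM; growth read once vehicle control cultures reached saturation at 30 °C; 1 = growth at the plate median or of vehicle wells; lower values mean less growth of the strain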
Settings: S. cerevisiae deletion strains, growth OD

Measured: normalized growth

NC(=O)c1cc[n+](CC2=C(C(=O)O)N3C(=O)C(NC(=O)C(c4ccccc4)S(=O)(=O)[O-])C3SC2)cc1 (centres undefined)
inactive: locus YAL013W, strain DEP1, stronger effect = lower value 0.983 | locus YAL021C, strain ccr4, stronger effect = lower value 1.01 | locus YAL026C, strain drs2, stronger effect = lower value 0.997 | locus YAL030W, strain snc1, stronger effect = lower value 1.01 | locus YBL061C, strain skt5, stronger effect = lower value 0.994 | locus YBR009C, strain hhf1, stronger effect = lower value 1.02 | locus YBR021W, strain FUR4, stronger effect = lower value 0.97 | locus YBR023C, strain chs3, stronger effect = lower value 0.997 | locus YBR171W, strain sec66, stronger effect = lower value 1 | locus YBR229C, strain ROT2, stronger effect = lower value 0.989 | locus YBR231C, strain swc5, stronger effect = lower value 1 | locus YBR279W, strain paf1, stronger effect = lower value 0.993 | locus YCL011C, strain gbp2, stronger effect = lower value 1.02 | locus YCL016C, strain dcc1, stronger effect = lower value 1.01 | locus YCL029C, strain bik1, stronger effect = lower value 0.992 | locus YCL069W, strain vba3, stronger effect = lower value 1.02 | locus YCR088W, strain abp1, stronger effect = lower value 0.987 | locus YDL005C, strain med2, stronger effect = lower value 0.998 | locus YDL035C, strain GPR1, stronger effect = lower value 0.989 | locus YDL040C, strain nat1, stronger effect = lower value 1 | locus YDL074C, strain BRE1, stronger effect = lower value 1.02 | locus YDL101C, strain DUN1, stronger effect = lower value 0.994 | locus YDL134C, strain PPH21, stronger effect = lower value 0.973 | locus YDL185W, strain tfp1, stronger effect = lower value 0.995 | locus YDL192W, strain arf1, stronger effect = lower value 0.984 | locus YDR001C, strain nth1, stronger effect = lower value 0.99 | locus YDR069C, strain doa4, stronger effect = lower value 0.98 | locus YDR101C, strain arx1, stronger effect = lower value 1 | locus YDR137W, strain rgp1, stronger effect = lower value 1.02 | locus YDR150W, strain NUM1, stronger effect = lower value 0.988 | locus YDR159W, strain sac3, stronger effect = lower value 0.997 | locus YDR162C, strain NBP2, stronger effect = lower value 0.981 | locus YDR195W, strain ref2 0.988 | locus YDR297W, strain sur2, stronger effect = lower value 1 | locus YDR318W, strain mcm21, stronger effect = lower value 0.986 | locus YDR334W, strain swr1, stronger effect = lower value 0.994 | locus YDR335W, strain msn5, stronger effect = lower value 0.984 | locus YDR388W, stronger effect = lower value 0.992 | locus YDR392W, strain spt3, stronger effect = lower value 1.04 | locus YDR502C, strain sam2, stronger effect = lower value 0.987 | locus YEL003W, strain gim4, stronger effect = lower value 0.985 | locus YEL037C, strain rad23, stronger effect = lower value 0.999 | locus YEL061C, strain CIN8 (second series), stronger effect = lower value 0.99 | locus YEL061C, strain CIN8, stronger effect = lower value 0.994 | locus YER015W, strain faa2, stronger effect = lower value 1.02 | locus YER016W, strain bim1, stronger effect = lower value 0.99 | locus YER110C, stronger effect = lower value 0.986 | locus YER111C, strain swi4, stronger effect = lower value 0.995 | locus YER155C, strain BEM2 (second series), stronger effect = lower value 0.986 | locus YER155C, strain BEM2, stronger effect = lower value 0.978 | locus YER167W, strain BCK2, stronger effect = lower value 0.98 | locus YFR010W, strain ubp6, stronger effect = lower value 0.974 | locus YGL078C, strain dbp3, stronger effect = lower value 0.988 | locus YGL086W, strain mad1, stronger effect = lower value 0.978 | locus YGL167C, strain pmr1, stronger effect = lower value 0.984 | locus YGL173C, strain kem1, stronger effect = lower value 1.01 | locus YGL227W, strain vid30, stronger effect = lower value 1.01 | locus YGL240W, strain doc1, stronger effect = lower value 0.997 | locus YGL248W, strain PDE1, stronger effect = lower value 0.976 | locus YGL253W, strain hxk2, stronger effect = lower value 0.992 | locus YGR078C, strain PAC10, stronger effect = lower value 1.01 | locus YGR135W, strain pre9, stronger effect = lower value 0.957 | locus YGR229C, strain SMI1, stronger effect = lower value 0.958 | locus YGR252W, strain gcn5, stronger effect = lower value 0.937 | locus YHR013C, strain ard1, stronger effect = lower value 1 | locus YHR027C, strain rpn1, stronger effect = lower value 1.01 | locus YHR030C, strain SLT2, stronger effect = lower value 0.986 and 1.08 | locus YHR079C, strain IRE1 (second series), stronger effect = lower value 0.996 | locus YHR079C, strain IRE1, stronger effect = lower value 1.11 | locus YHR094C, strain hxt1, stronger effect = lower value 0.984 | locus YHR129C, strain ARP1, stronger effect = lower value 0.988 | locus YHR142W, strain chs7, stronger effect = lower value 0.993 | locus YHR200W, strain rpn10, stronger effect = lower value 0.986 | locus YIL066C, strain RNR3, stronger effect = lower value 0.995 | locus YIL073C, strain SPO22, stronger effect = lower value 0.96 | locus YIL125W, strain kgd1, stronger effect = lower value 0.992 | locus YIR030C, strain dcg1, stronger effect = lower value 0.99 | locus YJL092W, strain hpr5, stronger effect = lower value 0.995 | locus YJL095W, strain BCK1 (second series), stronger effect = lower value 0.99 | locus YJL095W, strain BCK1, stronger effect = lower value 1.02 and 1.05 | locus YJL115W, strain asf1, stronger effect = lower value 0.988 | locus YJL129C, strain trk1, stronger effect = lower value 0.962 | locus YJL134W, strain LCB3, stronger effect = lower value 0.985 | locus YJL154C, strain vps35, stronger effect = lower value 0.998 | locus YJL164C, strain tpk1, stronger effect = lower value 1.02 | locus YJL166W, strain qcr8, stronger effect = lower value 1 | locus YJL168C, strain set2, stronger effect = lower value 0.998 | locus YJL187C, strain SWE1 (second series), stronger effect = lower value 1.01 | locus YJR043C, strain POL32, stronger effect = lower value 0.993
